Rab9 prom act = qHTS Assay for Rab9 Promoter Activators; Huh7 Rab9 promoter-luciferase reporter, luminescence, 24 h; actives 2.8% (n = 320,000); Potency, µM (series often up to 9.22 µM), for the others: at the top dose activation, negative = inhibition, usual class: activators; also: % of control where 0% means no effect; nearly all actives have a fitted effect of over 60% in size
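Steps: seed 1500 Huh7 Rab9-luc cells per well, rest 2 h at 37 °C; add compound in DMSO; incubate 24 h; add luciferase reagent, 10 min ambient; read luminescence.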
ELG1 genotox = qHTS screen for small molecules that induce genotoxicity in human embryonic kidney (HEK293T) cells expressing luciferase-tagged ELG1 | Potency, µM (titrated, usually from 46 µM), for the others: at the top dose activity change, positive = activation, usual class: activators | HEK293T ELG1-luciferase reporter, luminescence, 16 h | actives 1.3% (n = 330,000); also: % of control where 0% means no effect; nearly all actives have a fitted effect of over 60% in size
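DMSO vehicle served as control against compound-treated ELG1-luciferase HEK293T cells; exposure lasted 16 hr at 37 °C and 5% CO2, followed by ONE-Glo luminescence detection after 30 min.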
FLuc counter = qHTS profiling assay for firefly luciferase inhibitor/activator using purifed enzyme and Km concentrations of substrates (counterscreen for miR-21 project); Luciferin 4-monooxygenase (Photinus pyralis), P08659; purified FLuc, Km substrates, luminescence inhibition; Potency, µM (highest dose often 57.5 µM), for the others: top-dose activity change, negative = inhibition, hits mostly inhibitors; actives 6.9% (n = 360,000); AID 588342, 2011;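 also: plate controls were vehicle for no effect and reference inhibitor for full effect; nearly all actives have a fitted effect of over 55% in size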
Target sequence (P08659 whole entry, looked up): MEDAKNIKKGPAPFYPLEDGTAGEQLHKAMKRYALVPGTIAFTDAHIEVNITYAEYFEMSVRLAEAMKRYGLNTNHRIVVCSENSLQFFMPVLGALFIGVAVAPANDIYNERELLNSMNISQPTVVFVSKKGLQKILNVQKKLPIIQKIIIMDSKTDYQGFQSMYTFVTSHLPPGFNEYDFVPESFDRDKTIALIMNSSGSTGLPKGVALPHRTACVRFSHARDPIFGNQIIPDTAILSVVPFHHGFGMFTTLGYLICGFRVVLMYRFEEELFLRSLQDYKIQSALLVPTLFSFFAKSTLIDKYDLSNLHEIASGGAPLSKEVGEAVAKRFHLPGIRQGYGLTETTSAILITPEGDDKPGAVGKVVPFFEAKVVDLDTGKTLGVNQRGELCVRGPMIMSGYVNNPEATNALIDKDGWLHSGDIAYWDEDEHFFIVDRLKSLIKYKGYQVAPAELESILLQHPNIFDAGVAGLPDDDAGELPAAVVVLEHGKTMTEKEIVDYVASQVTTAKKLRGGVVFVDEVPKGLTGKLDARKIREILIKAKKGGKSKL
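Biochemical qHTS of compounds, final roughly 60 µM downward over six points, against 10 nM purified firefly luciferase using Km concentrations of substrates (10 uM D-luciferin, 10 uM ATP) in Tris acetate pH 7.5 buffer; luminescence output.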
NPC1 promoter act = qHTS Assay for NPC1 Promoter Activators | Potency, µM (top dose mostly 9.22 µM), for inactives: top-dose activation, usual class: activators | Huh7 NPC1 promoter luciferase reporter, 24 h | actives 2.4% (n = 320,000); also: % of control where 0% means no effect; nearly all actives have a fitted effect of over 60% in size
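NPC1 promoter–luciferase Huh7 cells; 24 h compound; luminescence.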
SMN2 splice up = qHTS Assay for Enhancers of SMN2 Splice Variant Expression; HEK293 SMN2-luciferase splicing reporter, luminescence, 30-36 h; actives 2.8% (n = 210,000); AID 1458, 2008; Potency, µM (top dose mostly 46.1 µM), inactives show at the highest dose activity change, positive = activation, usual class: activators; also: % of control where 0% means no effect; nearly all actives have a fitted effect of over 55% in size
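HEK293 cells carry an SMN2 minigene-luciferase reporter in which exon 7 inclusion puts luciferase in frame. Cells were seeded at 2000 cells/well, attached for 10-12 hours, then exposed to compounds for 30-36 hours at 37C before ONE-Glo luminescence.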
Numbers without * were called inactive; ? = inconclusive; nt = no result given; [ ] = remark or other dose. A selection: hits, their analogues and other compounds. The true share with any hit is near 7.5%. Calls follow the shape of the dose curve; as a rule, active = well fitted curve in the direction sought with a large enough effect; inconclusive = small, poorly fitted or top-dose-only effect, or another doubt; inactive = no such curve, though single readings can be large; an effect the other way counts as inactive or inconclusive. Potency is read from the fitted curve at half-maximal effect.

SMILES	Rab9 prom act	ELG1 genotox	FLuc counter	NPC1 promoter act	SMN2 splice up
O=C(C1CC(c2ccccc2O)=NO1)N1CCc2ccccc2C1 (centres undefined)	5%	?	?	24%	19%
C=CCOc1ccccc1/C=C/C(=O)O	2%	-1%	-1%	0%	-13%
O=C(NN1C(=O)/C(=C/c2cccs2)SC1=S)c1ccccc1	-4%	-1%	0%	-2%	-6%
COc1cc(/C=C/c2ccc3cccc(O)c3n2)ccc1O	3.2µM*	16µM*	6.7µM*	?	nt
O=C(c1ccc2nc(Cc3ccccc3F)oc2c1)N1CCCC1	1.3µM*	10µM*	9.5µM*	2.8µM*	nt
O=C(O)c1ccc(CSc2nnc(SCc3ccccc3)s2)cc1	1%	-1%	?	-4%	-16%
CC1CCN(C(=O)CSCc2ccc(Cl)cc2)CC1	3.2µM*	15µM*	19µM*	?	?
Cc1c(NC(=O)c2ccc3c(c2)C(=O)N(CC2CCCO2)C3=O)cccc1C(=O)O (centres undefined)	1%	2%	15µM*	-3%	15%
CC(C)Cn1c(=S)[nH]c2ccccc2c1=O	-5%	1%	-8%	3%	-15%
C/C(CC(=O)Nc1ccc2c(c1)OCCO2)=N\NC(=O)c1ccccc1F	0%	3%	2%	1%	nt
COc1ccc(Cl)cc1N1Cc2ccccc2C1	-4%	-4%	3%	2%	20%
COc1ccccc1OCc1cc(C(=O)N2CCN(C)C(c3ccccc3)C2)no1 (centres undefined)	2µM*	?	9.5µM*	4µM*	nt
COc1ccccc1N1CCN(c2ncnc3c2cnn3-c2ccc(C)cc2)CC1	nt	nt	-17%	nt	nt
COC(=O)COc1ccc2c(c1)O/C(=C\c1cccc([N+](=O)[O-])c1)C2=O	7%	2%	-8%	-3%	nt
COc1ccccc1Nc1cc(C(=O)NCc2cccnc2)c2ccccc2n1	4%	0%	8.5µM*	-2%	nt
CC(=O)c1cc(F)c(N2CCN(C(=O)C(C)(C)C)CC2)cc1C	-1%	-2%	-9%	2%	-9%
O=C(NCc1cccs1)c1ccc(CSc2nc3cccnc3n2Cc2ccccc2)cc1	nt	nt	-14%	nt	nt
CCSc1nnc(NC(=O)c2cc3c(s2)CCCC3)s1	1.6µM*	7%	?	2.5µM*	?
CN(C)c1cccc(C(=O)Nc2ccc(N3CCOCC3)cc2)c1	?	?	21µM*	22%	?
O=C(O)c1ccc2c(c1)C(=O)N(c1cccc(-c3nc4ccccc4s3)c1)C2=O	-7%	6%	2.4µM*	1%	nt
CCN1C(=O)/C(=C/C=C2/CCCN2C)OC1=S	?	?	?	3.2µM*	nt
CCC(C)(C)NC(=O)C(c1ccccc1F)N(Cc1ccco1)C(=O)c1csnn1 (centres undefined)	8%	3%	11%	-2%	nt
CCN(CC)C(=O)N1CCN(c2c([N+](=O)[O-])c(=O)oc3ccccc23)CC1	-1%	1%	-3%	-1%	nt
COC(=O)c1cccc(NC(=O)CSc2nnnn2C)c1	9%	?	1%	-2%	5%
CCN(CC(=O)Nc1cc(Cl)ccc1C)C(=O)c1cc(S(=O)(=O)N2CCCCCC2)ccc1OC	-8%	-2%	0%	-1%	nt
SMILES	Rab9 prom act	ELG1 genotox	FLuc counter	NPC1 promoter act	SMN2 splice up
CC(C)(C)c1csc(NC(=O)C2COc3ccccc3O2)n1 (centres undefined)	?	?	15µM*	?	nt
Cc1ccc(OCC(=O)Nc2cccc(-c3nnc(-c4ccccc4)o3)c2)cc1	?	2%	?	?	25µM*
COc1ccc(CN2CN=C(Nc3nc4ccccc4s3)NC2)cc1	8%	-9%	-2%	-4%	-7%
Cc1nn(-c2cccc([N+](=O)[O-])c2)c(N)c1-c1ccccc1	2.5µM*	17%	15µM*	?	13µM*
O=C(NCC1CC1)Nc1ccccc1	1%	4%	-10%	-1%	nt
CCC(=O)Nc1cccc(-n2nnnc2SCC(=O)N2CCCCC2)c1	?	9%	-21%	15%	7%
O=C(CSc1nnc(NC(=O)c2c(F)cccc2F)s1)NC1CC1	-2%	6%	-6%	-2%	nt
N/C(=N\OC(=O)c1ccc(Cl)cc1Cl)c1ccccc1	0.5µM*	?	0.17µM*	4.5µM*	?
O=[N+]([O-])c1ccc2cn(-c3ccccc3)nc2c1	2µM*	?	9.5µM*	?	18µM*
COc1ccccc1NC(=O)COC(=O)c1ccc(S(=O)(=O)NCc2ccco2)cc1	-2%	-2%	12µM*	-2%	-14%
CCCCOc1ncnc2c1[nH]c1ccc(C)cc12	?	?	1.1µM*	?	nt
O=C(N/N=C1\CCc2ccccc21)c1ccc(O)cc1	2.8µM*	4.6µM*	7.6µM*	2.8µM*	18µM*
Cc1cc(NC(=O)CSc2nnc3c(C)cc4ccccc4n23)no1	5%	-6%	8%	2%	-9%
CCOc1ccc(NC(=O)c2sc3nc(-c4ccc(OC)cc4)cn3c2C)cc1	nt	nt	-8%	nt	nt
COc1ccc(C(=O)Nc2nc3c(s2)CCCC3)cc1Cl	nt	nt	2.4µM*	nt	nt
CSc1nnc(-c2sccc2-n2cccc2)o1	-7%	-7%	0%	-8%	0%
CCOC(=O)c1[nH]c(C)c(C(=O)Nc2ccccc2C)c1C	-32%	?	-6%	-27%	28%
CCN(CC)S(=O)(=O)c1cc(C(=O)OCC(=O)Nc2ccc(-c3nc4ccc(C)cc4s3)cc2)ccc1F	0.32µM*	10µM*	5.4µM*	0.4µM*	1.6µM*
CCCN1C(=O)c2ccc(C(=O)Nc3ccccc3C(=O)O)cc2C1=O	22%	10%	3.8µM*	?	nt
Cc1cc(N)n(-c2ccc(C)c(C)c2)n1	29%	?	?	22%	nt
CC(=O)N(c1c(C)n(C)n(-c2ccccc2)c1=O)C1(C(=O)NC2CCCC2)CCCCC1	-2%	0%	-1%	-3%	16%
CCCc1c(C(=O)N/N=C/C(C)=C/c2ccccc2)nnn1-c1nonc1N	14%	7%	2.4µM*	13%	nt
COc1cccc(CNC(=O)C2CCN(C(=O)N(C)C)CC2)c1	-1%	-1%	0%	-2%	1%
Cn1cc([N+](=O)[O-])c(C(=O)Nc2ccc(C(=O)N3CCCCC3)cc2)n1	1%	0%	4%	-2%	2%
COc1ccc(CN2CCNC(=O)C2CC(=O)NCc2csc(C(C)C)n2)c(OC)c1 (centres undefined)	0%	1%	2%	-1%	nt
